# TROY NFkB inh: TROY signaling inhibition; actives 0.98% (n = 360,000); Q293 LMP1-TROYcd NF-kB luciferase reporter, 4 h; inhibition, % at 10 µM;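 active = compounds whose plate-normalised and pattern-corrected inhibition of the luciferase reporter signal at the single screening dose is 50% or more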
# aDG glyco up: increases alpha dystroglycan glycosylation | Pro5-aDG cells, alpha-DG glycosylation AlphaScreen (IIH6); 0% Pro5, 100% B10-LARGE cell signal | activation, % at 10 µM | actives 0.22% (n = 360,000) | AID 624168;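 active = activation of at least 8% versus controls, or a plate z-score of at least 8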;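 note: Pro5 are CHO cells carrying HIG-tagged alpha-DG that lacks glycosylation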
# HSP90 refold inh: HSP90 refolding inhibition in rabbit reticulocyte lysate; AID 1789; luciferase refolding luminescence, 3 h; inhibition, % at 5.6 µM; actives 0.91% (n = 290,000);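 active = inhibition above the screen-wide mean plus 3 SD, computed separately per campaign, cut at about 16% in these data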;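 note: 0% = DMSO wells and 100% = 60 µM geldanamycin wells; inhibitors lower the luminescence because luciferase stays unfolded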
# EBV LMP1 NFkB: inhibitors of Epstein-Barr LMP1-induced NF-kappaB reporter; LMP1-induced NF-kappaB luciferase reporter cells, luminescence; inhibition, % at 12.5 µM; actives 0.69% (n = 350,000); in the data active = inhibition above about 41%;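 note: 0% = neutral control wells and 100% = reference inhibitor control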
# LGR2 antag: Drosophila LGR2 receptor signaling inhibition; actives 0.35% (n = 380,000); HEK293 LGR2, CRE-luciferase, bursicon-stimulated, 4 h; inhibition, % at 9.99 µM;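 active = drop in luminescence signal, shown as inhibition above about 50% in the replicate tests, limit read from the data, passing the limit was not always enough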;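 note: agonist challenge used bursicon conditioned medium at about half maximal strength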
# TWEAK-Fn14 inh: TWEAK-Fn14 signaling inhibition | TWEAK-stimulated Fn14 reporter cells, luciferase luminescence, 8 h | actives 2% (n = 360,000) | inhibition, % at 10 µM; in the data active = inhibition above about 50%
# Starred values were filed as active, the others as inactive; . = not tested or not shown; ! = not active in a repeat. An excerpt weighted towards active compounds, which were near 2.6% of everything screened.
SMILES,TROY NFkB inh,aDG glyco up,HSP90 refold inh,EBV LMP1 NFkB,LGR2 antag,TWEAK-Fn14 inh
CC(=O)OC(C)(C)/C=C/C(=O)C(C)(O)C1[C@H](O)C[C@@]2(C)C3CC=C4C(CC[C@@H](O)C4(C)C)[C@]3(CO)C(=O)C[C@]12C (some centres not stated),61*,0,0,30,73*,31
O=C(Cc1ccccn1)N1CCCCN2[C@H](CO)[C@H](c3ccc(-c4ccccc4F)cc3)[C@@H]2C1,.,.,.,.,2,.
O=C(O)[C@H]1[C@H](CO)[C@H]2Cn3c(ccc(-c4cccnc4)c3=O)[C@@H]1N2C(=O)Nc1cc(F)ccc1F,.,.,.,.,9,.
CC1(C)N=C(c2ccccc2)[C@@H]2C(c3ccc([N+](=O)[O-])cc3)N21 (some centres not stated),53*,0,-1,3,-6,11
COC(=O)C[C@H]1CC[C@@H]2NC[C@@H](O)COC[C@H]2O1,.,.,.,.,4,.
O=C(NN=Cc1ccc(N(CCCl)CCCl)cc1)c1cc(=O)[nH]c(=O)[nH]1,3,0,.,39,-16,4
COC(=O)[C@@H]1[C@@H](CO)[C@@H]2Cn3c(ccc(C4=CCCCC4)c3=O)[C@H]1N2C(=O)CC1CC1,.,.,.,.,2,.
Oc1c(Cl)c(Cl)c(Cl)c(Cl)c1Cl,64*,0,.,-8,.,5
C[C@@H]1O[C@@H](O[C@H]2C[C@@H](O)[C@]3(CO)[C@H]4[C@H](O)C[C@]5(C)[C@@H](C6COC(=O)C6)CC[C@]5(O)[C@@H]4CC[C@]3(O)C2)[C@H](O)[C@H](O)[C@H]1O (some centres not stated),46,0,3,55*,81*,71*
COC(=O)C(O)(c1ccc(NC(=S)NC(=O)c2ccc(Cl)cc2Cl)cc1)C(F)(F)F (configuration not stated),47,0,0,1,0,34
CN(C)c1ccc(/C=C/c2cc[n+](C)c3ccccc23)cc1,48,1,2,42*!,33,53*!
COC(=O)C1=C(c2ccc(F)cc2OCc2ccccc2)C[C@@H]2CC[C@H]1N2C(=O)NC(C)C,-7,0,.,49*,18,10
O=C(Cc1ccccn1)N1CCCCN2[C@H](CO)[C@H](c3ccc(C#Cc4ccccc4)cc3)[C@@H]2C1,.,.,.,.,-3,.
CCCCn1c(NS(=O)(=O)c2ccc(C)cc2)c(C(=O)OCC)c2nc3ccccc3nc21,63*,1,1,-4,-7,58*
COC(=O)[C@H]1[C@H](CO)[C@H]2Cn3c(cccc3=O)[C@@H]1N2C(=O)C1CCCC1,.,.,.,.,19,.
COc1ccc(CCNCc2cccn2C)cc1,5,0,-1,69*,30,-17
COC(=O)C(O)(c1ccc(NC(=S)NC(=O)c2ccc(Cl)cc2Cl)c(C)c1)C(F)(F)F (configuration not stated),64*,1,2,10,14,56*
CC=Cc1ccc2n(c1=O)C[C@@H]1[C@@H](CO)[C@H](C(=O)OC)[C@H]2N1S(=O)(=O)c1ccccc1C (mixture of isomers),.,.,.,.,-10,.
CC=Cc1ccc2n(c1=O)C[C@@H]1[C@@H](CO)[C@H](C(=O)OC)[C@H]2N1C(=O)CC (mixture of isomers),.,.,.,.,4,.
Cc1ccc(N/N=C/c2c(O)n(-c3ccccc3)c(=O)[nH]c2=O)cc1,6,0,24*,-30,2,11
COC1C(C)OC(OC2CC(C)(O)Cc3cc4c(c(O)c32)C(=O)c2c(O)cc3c(c2C4=O)OC2OC3(C)C(O)C(N(C)C)C2O)C(OC)C1(C)OC (configuration not stated),12,0,.,85*,20,15
COC(=O)C1=C(c2ccc(OCc3ccccc3)cc2)C[C@@H]2CC[C@H]1N2C,57*,0,.,-5,1,31
O=[N+]([O-])/C=C/c1c(Cl)cccc1Cl,8,0,.,0,-15,52*
COC(=O)[C@H]1[C@H](CO)[C@H]2Cn3c(ccc(-c4cccnc4)c3=O)[C@@H]1N2CCc1ccccc1,.,.,.,.,5,.
CCN1[C@@H]2c3ccc(-c4cccc(OC)c4)c(=O)n3C[C@H]1[C@H](CO)[C@H]2C(=O)OC,.,.,.,.,-13,.
SMILES,TROY NFkB inh,aDG glyco up,HSP90 refold inh,EBV LMP1 NFkB,LGR2 antag,TWEAK-Fn14 inh
COc1ccc(OC(=O)N(C)C[C@@H]2OCc3ccccc3-c3c(n(C)c4ccccc34)C(=O)N([C@H](C)CO)C[C@H]2C)cc1,.,.,.,.,11,.
Cc1cc(C)cc(N2C(=O)NC(=O)/C(=C\c3cccn3-c3ccc(Cl)cc3)C2=O)c1,53*,0,-1,4,.,103*
COc1ccc(Br)cc1CN1CCN(C(=O)Cc2ccccc2)CC1,.,0,3,-8,.,82*
O=C(Cc1ccccc1)N1CC2(C1)[C@H](c1ccccc1)[C@H](CO)N2Cc1cccc(F)c1,.,.,.,.,-9,.
CC=Cc1ccc2n(c1=O)C[C@H]1[C@H](CO)[C@@H](C(=O)OC)[C@@H]2N1S(=O)(=O)c1ccccc1C (mixture of isomers),.,.,.,.,6,.
COC(=O)C1=C(c2ccc(F)cc2OCc2ccccc2)C[C@@H]2CC[C@H]1N2C,-35,0,.,1,8,3
CCCN1[C@@H]2c3ccc(-c4cccc(OC)c4)c(=O)n3C[C@H]1[C@H](CO)[C@H]2C(=O)OC,.,.,.,.,-8,.
Fc1ccccc1CCNCc1ccccc1,5,0,2,-2,-15,0
COc1cccc(-c2ccc([C@@H]3[C@H]4CN(C(=O)Cc5ccncc5)CCCCN4[C@H]3CO)cc2)c1,.,.,.,.,-12,.
CC(C)[C@H]1C(=O)O[C@H](C(C)C)C(=O)N(C)[C@@H](C(C)C)C(=O)O[C@H](C(C)C)C(=O)N(C)[C@@H](C(C)C)C(=O)O[C@H](C(C)C)C(=O)N1C,56*,2,-3,56*,.,56*
O=C1CN=C(c2ccc[nH]2)c2cc(Cl)ccc2N1,9,0,-1,57*,-3,44
C=CCN1CC[C@]23c4c5ccc(O)c4OC2[C@H](O)CC[C@@]3(O)[C@H]1C5 (some centres not stated),6,0,.,8,1,-16
CC(=O)OC1CC(OC2C(O)CC(OC3C(O)CC(OC4CCC5(C)C(CCC6C5CCC5(C)C(C7=CC(=O)OC7)CCC65O)C4)OC3C)OC2C)OC(C)C1OC1OC(CO)C(O)C(O)C1O (configuration not stated),43,0,.,76*,86*,80*
CCN(CC)c1ccc(/C=C/[N+](=O)[O-])cc1,-5,0,7,3,30,-6
CC[n+]1c(-c2ccccc2)c2cc(N)ccc2c2ccc(N)cc21,53*,1,.,6,39,95*
CC1(C)CN=C(NCc2ccccc2)S1,-11,0,23*,-3,-3,16
